GSH fluor = compound fluorescence on glutathione beads, profiling panel, artefact control, biophysical, 488/530 nm, flow cytometry. 190,000 compounds, 0.25% hits. fluorescence (KMESF) at 10 µM. GSH beads flow cytometry, compound fluorescence 488/530 nm; stronger effect = higher value; in the data active = fluorescence above about 89;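 also: glutathione beads carrying GST-tagged Bcl family fusion proteins plus one bare bead set; values are compound well signal with DMSO vehicle wells as background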
RGS8-Gao = RGS8-Galphao binding modulators, primary screen, biochemical, multiplexed bead flow cytometry; Guanine nucleotide-binding protein G(o) subunit alpha (Homo sapiens), P09471; actives lie on both sides; response (percent of control binding), % at 10 µM; 220,000 compounds, 0.34% hits; in the data active = response below about 60% or above about 140%; inactive = in between;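 also: Galphao activated as the GDP aluminium fluoride complex binding bead-coupled RGS8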
Target sequence (P09471 whole entry, looked up): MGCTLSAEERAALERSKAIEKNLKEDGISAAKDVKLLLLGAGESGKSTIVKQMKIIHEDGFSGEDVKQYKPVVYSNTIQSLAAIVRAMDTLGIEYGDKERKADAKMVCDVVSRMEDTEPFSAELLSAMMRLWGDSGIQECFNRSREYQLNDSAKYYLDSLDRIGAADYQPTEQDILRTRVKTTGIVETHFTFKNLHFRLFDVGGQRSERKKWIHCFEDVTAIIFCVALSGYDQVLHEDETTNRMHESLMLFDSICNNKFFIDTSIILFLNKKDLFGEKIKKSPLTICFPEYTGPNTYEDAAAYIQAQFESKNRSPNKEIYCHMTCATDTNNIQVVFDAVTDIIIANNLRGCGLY
RGS7-Gao reg = RGS7-Galphao binding modulators, primary screen, biochemical, multiplexed bead flow cytometry | 220,000 compounds, 0.35% hits | Guanine nucleotide-binding protein G(o) subunit alpha (Homo sapiens), P09471 | AID 1439, 2008 | actives lie on both sides | binding response (% of control), % at 10 µM; in the data active = binding response below about 49% or above about 150%; inconclusive = no clear call, values can overlap the other calls; inactive = in between;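 also: fluorescent Galphao held in activated GDP-AlF4 state binding bead-coupled RGS7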
Avidin bead fluor = green autofluorescence of compounds with avidin beads – biophysical, 488/530 nm, flow cytometry, artefact control, profiling panel; 220,000 compounds, 0.38% hits; compound fluorescence 488/530 nm; stronger effect = higher value; AID 1775, 2009; fluorescence (KMESF) at 10 µM; in the data active = fluorescence above about 47
RGS16-Gao HTS = modulators of RGS16 binding to Galphao, primary screen, biochemical, human proteins, multiplexed bead flow cytometry. 220,000 compounds, 0.38% hits. binding response (% of control), % at 10 µM. AID 1441, 2008. bead-based flow cytometry RGS16-Galphao binding, fluorescence; actives lie on both sides. Regulator of G-protein signaling 16 (Homo sapiens) + Guanine nucleotide-binding protein …;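 also: Galphao activated by GDP with aluminum fluoride before binding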
Target sequence (O15492 whole entry, looked up): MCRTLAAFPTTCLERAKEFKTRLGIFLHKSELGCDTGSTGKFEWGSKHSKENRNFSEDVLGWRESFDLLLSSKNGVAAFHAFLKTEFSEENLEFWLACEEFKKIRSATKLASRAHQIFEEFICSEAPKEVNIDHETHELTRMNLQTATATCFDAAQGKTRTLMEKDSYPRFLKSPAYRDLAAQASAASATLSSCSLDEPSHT
Target sequence (P09471 whole entry, looked up): as the sequence (P09471 whole entry, looked up) above
RGS4-Gao reg = modulators of RGS4 binding to Galphao, primary screen, biochemical, multiplexed bead flow cytometry. Guanine nucleotide-binding protein G(o) subunit alpha (Homo sapiens), P09471. actives lie on both sides. binding response (% of control), % at 10 µM. 220,000 compounds, 0.33% hits; in the data active = binding response below about 49% or above about 150%; inactive = in between;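 also: fluorescent Galphao activated with aluminum fluoride binding bead-coupled RGS4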
RGS-Gao = modulators of RGS–Galpha-o binding, primary screen, biochemical, multiplexed beads, flow cytometry, RGS4/7/8/16/19 | shares compounds with RGS16-Gao HTS | multiplexed bead flow cytometry | RGS4–Galpha-o binding response, % at 10 µM | 1,600 compounds, 99% hits | AID 1504, 2009;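 also: fluorescently labeled Galpha-o bound to GDP with aluminium fluoride binding biotinylated RGS beads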
Avidin counter = disruption of biotin probe capture by avidin, counter-screen for RGS protein interaction modulators, biochemical, flow cytometry, bead-based | 1,700 tested, under 10 active | streptavidin beads, fluorescein-biotin binding | inhibition, % at 10 µM | shares compounds with RGS16-Gao HTS;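 active = inhibition above 50%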;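 also: median green fluorescence of gated singlet beads compared with DMSO control wells; 0% = DMSO wells and 100% = complete loss of bead fluorescence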
RGS8-Gao single = RGS8-Galphao binding modulators, confirmation, biochemical, multiplexed bead flow cytometry, single concentration; shares compounds with RGS16-Gao HTS; bead-based flow cytometry RGS8-Galphao binding, fluorescence; actives lie on both sides; binding response (% of control), % at 10 µM; 1,700 compounds, 3% hits; in the data active = binding response below about 72% or above about 130%; inactive = in between;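 also: Galphao activated as GDP AlF4 complex before binding bead RGS8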
RGS7-Gao single = RGS7-Galphao binding modulators, confirmation, biochemical, multiplexed bead flow cytometry, single concentration; 1,700 compounds, 7.8% hits; response (percent of control binding), % at 10 µM; shares compounds with RGS16-Gao HTS; bead-based flow cytometry RGS7-Galphao binding; actives lie on both sides; in the data active = response below about 75% or above about 130%; inactive = in between;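 also: fluorescent Galphao activated with GDP and aluminum fluoride binding bead-coupled RGS7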
RGS16-Gao conf = modulators of RGS16-Galphao protein binding, confirmation, biochemical, single concentration, multiplexed bead flow cytometry. bead-based flow cytometry; actives lie on both sides. shares compounds with RGS16-Gao HTS. response (% of control binding), % at 10 µM. 1,700 compounds, 4% hits; in the data active = response below about 74% or above about 130%; inactive = in between;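 also: Galphao activated as the GDP aluminium fluoride complex binding bead-coupled RGS16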
RGS4-Gao single = modulators of RGS4-Galphao protein binding, confirmation, biochemical, single concentration, multiplexed bead flow cytometry. shares compounds with RGS16-Gao HTS. actives lie on both sides. binding response (% of control), % at 10 µM. 1,700 compounds, 4% hits; in the data active = binding response below about 74% or above about 130%; inactive = in between
RGS19-Gao single = regulators of RGS19-Galphao binding, confirmation, biochemical, single point, multiplexed bead flow cytometry | bead-based flow cytometry RGS19-Galphao binding; actives lie on both sides | 1,700 compounds, 5% hits | response (percent of control binding), % at 10 µM | shares compounds with RGS16-Gao HTS; in the data active = response below about 50% or above about 160%; inactive = in between;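 also: 100% = no compound control and 0% = blank background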
* hit, by the source's call; u = inconclusive; x = not tested or not shown; [ ] = dose if it differs, or a comment. An excerpt weighted towards active compounds, which were near 1.2% of everything screened. Unless noted, no rule for the calls is given here.

SMILES | GSH fluor | RGS8-Gao | RGS7-Gao reg | Avidin bead fluor | RGS16-Gao HTS | RGS4-Gao reg | RGS-Gao | Avidin counter | RGS8-Gao single | RGS7-Gao single | RGS16-Gao conf | RGS4-Gao single | RGS19-Gao single
CCO[C@@H]1OC(C(=O)N2CCN(Cc3ccccc3)CC2)=C[C@H](c2csc3ccccc23)[C@H]1CCCO | 17 | 98 | 94 | 6 | 99 | 97 | x | x | x | x | x | x | x
O=C1CCCC2=C1C(c1cccs1)n1ncnc1N2 (configuration not stated) | 25 | 105 | 163*[activator] | 80* | 142 | 202*[activator] | x | -1 | 93 | 61* | 72* | 74* | 40*
CC(C)(C)c1ccc(-c2noc(-c3ccno3)n2)cc1 | x | 99 | u | 4 | 98 | 98 | x | x | x | x | x | x | x
COc1cc(C(=O)N2CCC(O)(c3ccccc3)CC2)cc(OC)c1OC | 13 | x | x | x | x | x | x | -2 | 102 | 106 | 104 | 103 | 105
C/C(=C\C(=O)C(F)(F)F)Nc1ccc(C)cc1 | 12 | 166*[activator] | 117 | 5 | 598 | 120 | 120* | 0 | 99 | 101 | 97 | 99 | 104
CCOC(=O)C1CCCN(c2c(N3CCN(c4cccc(Cl)c4)CC3)c(=O)c2=O)C1 (configuration not stated) | 17 | 30* | 18* | 0 | 16* | 29* | x | -1 | 104 | 101 | 102 | 101 | 94
CO/N=C(/C)CCS(=O)(=O)c1ccccc1 | 16 | 101 | 98 | 11 | 100 | 100 | x | x | x | x | x | x | x
Cc1ccc(-n2sc3ccccc3c2=O)cc1S(=O)(=O)N1CCCCC1 | 6 | 43* | 97 | 7 | -12 | 75 | 75* | x | x | x | x | x | x
COCCNC(=O)/C(C#N)=C/c1ccc(-c2ccc(S(=O)(=O)N3CCOCC3)cc2)o1 | 6 | 74 | 84 | 5 | -1.2* | 79 | 79* | 2 | 98 | 116 | 103 | 108 | 121
CC(=O)NC(Cc1c[nH]c2ccccc12)C(=O)OCC(=O)Nc1cc(C)on1 (configuration not stated) | 15 | 21* | 112 | 227* | 29 | 72 | 72* | 0 | 106 | 105 | 111 | 108 | 111
COc1ccc(CNCCC(c2ccc(OC(C)C)cc2)C(C)C)cc1OC (configuration not stated) | 5 | 142*[activator] | 120 | 10 | 229 | 117 | 117* | 3 | 103 | 99 | 103 | 98 | 97
CC1CCCC(C)N1C(=O)CN1C(=O)C(C)(C)Oc2ccc(C(=O)NC3CCCCC3)cc21 (configuration not stated) | 54 | x | 91 | 4 | 3 | 108 | x | -1 | 100 | 101 | 101 | 98 | 92
NS(=O)(=O)c1ccc(N/N=C/c2ccc(O)c(O)c2O)c([N+](=O)[O-])c1 | x | 39* | u | -1 | 20* | 69 | 69* | -9 | 43* | 35* | 42* | 71* | -0.4*
NC(=O)CSc1nnc(-c2ccncc2)n1-c1ccc(Cl)cc1 | 23 | 86 | 94 | 5 | 49 | 90 | x | x | x | x | x | x | x
CCOc1ccc(CCNC(=O)C(C)n2nc(C)n3c(cc4occc43)c2=O)cc1OCC (configuration not stated) | 14 | 98 | 97 | 8 | 99 | 96 | x | x | x | x | x | x | x
CC1Cc2ccccc2N1C(=S)NC(=O)c1ccco1 (configuration not stated) | 15 | 99 | u | 11 | 99 | 101 | x | x | x | x | x | x | x
CCN(CC)CC(C)CNC(=O)CC(C(=O)N1CCc2ccccc21)n1ccnc1 (configuration not stated) | 26 | 102 | 103 | 38 | 117 | 107 | x | x | x | x | x | x | x
Cc1ccc(OC(=O)C23CC4CC(CC(C4)C2)C3)c(C)n1 | 10 | 98 | 152*[activator] | 111* | 101 | 119 | 119* | 2 | 105 | 109 | 104 | 107 | 90
O=C(CSc1nc2ccc([N+](=O)[O-])cc2s1)c1ccc2ccccc2c1 | x | 31* | u | 0 | 5.0* | 3.0* | x | 1 | 101 | 106 | 104 | 105 | 109
COc1ccc(NC(=O)Nc2nnc(-c3ccccc3SCc3ccccc3)s2)cc1 | 33 | x | x | x | x | x | x | 0 | 103 | 104 | 105 | 103 | 104
C#CCOCCOCCOCCNc1nc(N2CCN(C(=O)[C@H]([C@@H](C)CC)n3cc([C@@H](N)CO)nn3)CC2)nc(N2CCN(C(=O)[C@H]([C@@H](C)CC)n3cc([C@@H](N)Cc4ccc(O)cc4)nn3)CC2)n1 | 18 | 41* | 18* | 0 | 18* | 22* | x | 0 | 100 | 101 | 99 | 99 | 88
O=C(Nc1ccc2c(c1)OCO2)N1CCN(c2ccccc2Cl)CC1 | 14 | 100 | 99 | 14 | 100 | 103 | x | x | x | x | x | x | x
Cc1c(Cl)c(C(F)(F)F)nn1CC(=O)NCc1ccccc1 | 15 | 102 | 99 | 6 | 102 | 98 | x | x | x | x | x | x | x
CCOC(=O)CSc1nc2ccccc2c(=O)n1CC1CCCO1 (configuration not stated) | 15 | 57* | 72 | 4 | 7 | 71 | 71* | 0 | 101 | 100 | 100 | 101 | 95
Cc1ccc2nc(SCc3cn4cccnc4n3)[nH]c2c1 | 11 | 102 | 100 | 10 | 104 | 103 | x | x | x | x | x | x | x
COc1cc2c(cc1OC)C(C(=O)NCc1cccnc1)C(c1cccnc1)N(C)C2=O (configuration not stated) | 26 | 97 | 170*[activator] | 174* | 110 | 119 | 119* | x | x | x | x | x | x

High-throughput results deposited in PubChem BioAssay by NMMLSC.
